The results in this text go back to PubChem BioAssay AID651965 (National Center for Advancing Translational Sciences (NCATS), 2013).

Molecules are shown by their SMILES. About 6,400 (1.9%) of roughly 340,000 compounds were called active. Where a call stands in place of a potency, no number is given. Not shown: some 4% with an inconclusive outcome. The call rests on the fitted dose curve; in most records, active means well fitted falling curve with a large enough effect; inconclusive means small, poorly fitted or top-dose-only effect; inactive means no such curve, though single readings can be large or run the other way. Only a selection was taken, and actives are over-represented in it overall.
Potency means the concentration at half of the fitted maximal effect.

ATP-dependent Clp protease proteolytic subunit (Bacillus subtilis (strain 168)), sequence (P80244 whole entry, looked up): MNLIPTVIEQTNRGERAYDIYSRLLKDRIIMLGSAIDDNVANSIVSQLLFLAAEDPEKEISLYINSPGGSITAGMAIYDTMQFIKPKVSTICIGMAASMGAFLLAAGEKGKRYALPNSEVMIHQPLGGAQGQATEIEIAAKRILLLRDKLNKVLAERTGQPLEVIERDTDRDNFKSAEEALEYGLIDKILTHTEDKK

The target of this assay is ATP-dependent Clp protease proteolytic subunit (Bacillus subtilis (strain 168)) (UniProt P80244). Description: qHTS Assay for Activators of ClpP. Further: the source files actives as falling curves though it sought activators and does not explain the sign; nearly all actives have a fitted effect of over 65% in size. Particulars: purified B. subtilis ClpP, FRET peptide cleavage, 20 min; series mostly up to 57.5 µM. In short, it runs like this:
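Buffer: 100 mM Tris/HCl pH8, 100 mM KCl, 0.05% low protease BSA, 2.5% glycerol, 0.01% Tween-20. ClpP 10 microg/mL final; 20 min RT; delta FRET normalized to ADEP and DMSO controls.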
A general note: qHTS replaces the single test concentration by a dilution series.
Turning to `CCc1cccc(CC)c1NC(=S)Nc1ccc2cn[nH]c2c1`, the Potency result is “inactive”.

As for `Cc1cc2[nH]ncc2cc1NC(=S)NC(=O)c1ccccc1`, the Potency entry was “inactive”.

For the compound `NS(=O)(=O)c1ccc(NC2=CC(c3ccc(F)cc3)N(c3ccc(S(N)(=O)=O)cc3)C2=O)cc1` (centres undefined), the Potency result was “inactive”.

`Cc1nc2ccc(NC(=O)N3CCC(c4ccccc4)C3)cc2nc1C` (centres undefined): the Potency was 10 µM (active).

As to `Brc1cccc[n+]1Cc1cccc(C[n+]2ccccc2Br)c1`, the Potency entry was “inactive”.

For `Cc1cc(OCC(=O)Nc2nccs2)c2c(C)c(C)c(=O)oc2c1`, the Potency is 31.6 µM (active).

Turning to `OCCC#Cc1ccc(N2C(c3ccsc3)=Cc3ccc(F)cc3C2c2c[nH]c3ccccc23)cc1` (centres undefined), the Potency entry is “inactive”.

`COc1ccc(OCCCCN2CCC(C)CC2)cc1`: the Potency result was “inactive”.

On to `O=C(Cn1nc(Cc2cccnc2)c2ccccc2c1=O)N1CCN(c2ccccc2F)CC1`, for which the Potency result is “inactive”.

For `CCOC(=O)C1=CCC2C(=O)N(Cc3ccccc3)C(=O)C12` (centres undefined), the Potency entry was “inactive”.

For the compound `COc1ccc(C(C(=O)Nc2c(C)cccc2C)N2CCN(c3ccc(C)cc3)CC2)cc1` (centres undefined), the Potency entry is “inactive”.

In the case of `CCN1C(=O)N[C@@H](c2ccccc2)C(C(=O)OC)=C1C`, the Potency result was “inactive”.

As for `CC(C)(C)c1nc(NCC2CCCO2)c2nnn(Cc3ccccc3)c2n1` (centres undefined), the Potency result was “inactive”.

As to `CC(C)OCCCNc1ncnc2c1[nH]c1ccc(F)cc12`, the Potency was 15.8 µM (active).

`COCCCNC(=S)N1CCN(c2nc(-c3cccc(OC)c3)cs2)CC1`: the Potency entry is “inactive”.

As for `CCOC(=O)NC(C(F)(F)F)(C(F)(F)F)P(=O)(c1ccccc1)c1ccccc1`, the Potency result was “inactive”.

Consider `COCCNC(=S)N1CCC(NC(=O)C23CC4CC(CC(C4)C2)C3)CC1`, for which the Potency is 28.2 µM (active).

Turning to `O=C(C(=O)N1CCN(c2ccccc2)CC1)c1ccc2c(c1)OCO2`, the Potency entry is “inactive”.

Turning to `COc1ccc(CCNC(=O)COc2cc(C)cc3oc(=O)c(C)c(C)c23)cc1OC`, the Potency result is “inactive”.

Regarding `CO[C@H]1O[C@@H]2O[C@@]3(C)CC[C@@H]4[C@@H](C)CC[C@@H]([C@H]1C)[C@@]24OO3`, the Potency entry was “inactive”.

With `O=C(COC(=O)c1ncc(Cl)c(Cl)c1Cl)NCc1ccccc1`, the Potency entry is “inactive”.

As for `CC(C)OC(=O)C(C#N)c1nc2ccccc2nc1N1CCN(Cc2ccccc2)CC1` (centres undefined), the Potency entry is “inactive”.

`O=C(Nc1ccccc1)N1CCC(C(=O)N2CCN(Cc3ccccc3)CC2)CC1`: the Potency entry was “inactive”.

Turning to `Cc1sc2c(c1C)c(=O)n(-c1ccccc1)c(=O)n2CC(=O)NCC1CCCO1` (centres undefined), the Potency result was “inactive”.
